# Laboratory results from PubChem BioAssay (NCI).
# Compounds without any hit were thinned out: in the full panel of roughly 79,000, 15% have a hit. Values without a mark were called inactive. Rule as the data show it: active = growth inhibition above about 70%; inactive = the rest.
# Assay: NCI Yeast Anticancer Drug Screen. Data for the bub3 strain (AID 167)
# Details: S. cerevisiae bub3 mutant strain, at 50.0 µM, active compounds read high
# In short: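 Compounds were applied to a genetically altered yeast strain carrying a cell-cycle control defect. Growth inhibition was scored against vehicle-treated controls.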
row,Compound,growth inhibition
1,Cn1c2ccccc2c2nnc(NCCCCO)nc21,19.6%
2,O=C(c1ccccc1)c1ccc(-c2ccc(O)cc2)cc1,57.1%
3,CC(=O)C[n+]1ccc(C)cc1Sc1ccccc1C,-3.35%
4,Oc1ccc(CCC2CCNc3ccccc32)cc1 (centres undefined),-3.95%
5,Cc1ccc(O)c(N)c1,-9.6%
6,O=[N+]([O-])c1ccc(-c2nc(N(CCO)CCO)c3ccccc3n2)o1,25.1%
7,O=C(Nc1c(Cl)cc(Cl)cc1Cl)ON=C1CCCCC1,15.5%
8,C/C(=N\N=C(/C)c1cccc([N+](=O)[O-])c1)c1cccc([N+](=O)[O-])c1,16.4%
9,Nc1ccc2c(c1)Cc1cc(N)c(N)cc1-2,-3.8%
10,Oc1ccc2ccccc2c1CN1CCOCC1,15.1%
11,CC(=O)N(C)N=Nc1ccc(C)cc1,0.1%
12,CC(=O)c1cc(O)ccc1O,-2.6%
13,CCOC(=O)C(CCC#N)(CCC#N)C(=O)OCC,12.6%
14,CCOP(=O)(NC(c1ccccc1)c1ccccc1)OCC,25.1%
15,CC(O)C(F)(F)C(F)(F)C(F)(F)F (centres undefined),-2.7%
16,CC(=O)c1cccc(O)c1,-5.1%
17,Cc1ccc(N2C(=O)c3cccc4c(N)c(S(=O)(=O)O)cc(c34)C2=O)cc1,-13.7%

row,Compound,growth inhibition
1,CN(C)c1ncnc2c1cnn2C,-0.7%
2,CCOc1ccc2c(c1)c(C)cc(C)[n+]2CC,13%
3,O=C(O)c1ccc(OCc2ccccc2)cc1,-28.1%
4,O=S(Cc1ccccc1)/C(=C/NC(=S)Nc1ccccc1)c1ccccc1 (centres undefined),-16.9%
5,CC(c1ccccc1)N1C(=O)CSC1=S (centres undefined),53.6%
6,O=C1C=C[C@H](O)[C@@]2(CO)O[C@@H]12,-13.7%
7,O=C1C=Cc2ccccc2/C1=C/c1[nH]c(=O)[nH]c1O,-3%
8,Cc1ccc(S(N)(=O)=O)cc1Cl,-1.5%
9,C/C(=N\Nc1ccc([N+](=O)[O-])cc1[N+](=O)[O-])c1ccc(Br)cc1,8.7%
10,CCCCCCCCCCC(=O)CCCCCCCCCC,7.6%
11,CC(=O)CSc1ncnc2nc[nH]c12,5.85%
12,COC(=O)Cc1cc(COC(C)=O)ccc1C,-17.2%
13,COc1ccc2c(Cl)cc(NC(=O)Nc3c(C)cccc3C)nc2c1,21.1%
14,CCOC(=O)c1ccc(Nc2sc(C(=O)c3ccc(Br)cc3)c(N)c2C#N)cc1,-3.6%
15,CCOC(=O)c1c[nH][nH]c1=O,7.85%
16,FC(F)(F)c1cc(NC2=NCCN=C(Nc3cc(C(F)(F)F)cc(C(F)(F)F)c3)SS2)cc(C(F)(F)F)c1,-22%
17,O=Cc1ccc(O)c(O)c1,4.05%

# Assay: NCI Yeast Anticancer Drug Screen. Data for the mlh1 rad18 strain (AID 175)
# Details: S. cerevisiae mlh1 rad18 strain growth inhibition; at 50.0 µM; active compounds read high
# In short: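 Read-out is yeast growth inhibition, calculated against vehicle-only controls. The compound was applied to a strain engineered with DNA damage repair alterations.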
row,Compound,growth inhibition
1,Cn1c2ccccc2c2nnc(NCCCCO)nc21,41.2%
2,O=C(c1ccccc1)c1ccc(-c2ccc(O)cc2)cc1,-8%
3,CC(=O)C[n+]1ccc(C)cc1Sc1ccccc1C,33.8%
4,CC(=O)c1cccs1,6.7%
5,Oc1ccc(CCC2CCNc3ccccc32)cc1 (centres undefined),-3.9%
6,Cc1ccc(O)c(N)c1,0.95%
7,O=[N+]([O-])c1ccc(-c2nc(N(CCO)CCO)c3ccccc3n2)o1,66.8%
8,O=C(Nc1c(Cl)cc(Cl)cc1Cl)ON=C1CCCCC1,3.6%
9,C/C(=N\N=C(/C)c1cccc([N+](=O)[O-])c1)c1cccc([N+](=O)[O-])c1,-7.7%
10,Oc1ccc2ccccc2c1CN1CCOCC1,19%
11,CC(=O)N(C)N=Nc1ccc(C)cc1,-4.05%
12,CC(=O)c1cc(O)ccc1O,1.8%
13,CCOC(=O)C(CCC#N)(CCC#N)C(=O)OCC,38.7%
14,C=CCOc1ccc(Cl)cc1Cl,-1.75%
15,CCOP(=O)(NC(c1ccccc1)c1ccccc1)OCC,28.8%
16,CC(O)C(F)(F)C(F)(F)C(F)(F)F (centres undefined),20.8%
17,CC(=O)c1cccc(O)c1,17.7%
18,Cc1ccc(N2C(=O)c3cccc4c(N)c(S(=O)(=O)O)cc(c34)C2=O)cc1,-28.4%

row,Compound,growth inhibition
1,CN(C)c1ncnc2c1cnn2C,2.65%
2,CCOc1ccc2c(c1)c(C)cc(C)[n+]2CC,-3.4%
3,O=C(O)c1ccc(OCc2ccccc2)cc1,19.9%
4,O=S(Cc1ccccc1)/C(=C/NC(=S)Nc1ccccc1)c1ccccc1 (centres undefined),-7.15%
5,CC(c1ccccc1)N1C(=O)CSC1=S (centres undefined),52.1%
6,O=C1C=C[C@H](O)[C@@]2(CO)O[C@@H]12,11.7%
7,O=C1C=Cc2ccccc2/C1=C/c1[nH]c(=O)[nH]c1O,-5.3%
8,Cc1ccc(S(N)(=O)=O)cc1Cl,16.6%
9,C/C(=N\Nc1ccc([N+](=O)[O-])cc1[N+](=O)[O-])c1ccc(Br)cc1,3.05%
10,C1CCc2onc(-c3noc4c3CCCCC4)c2CC1,2.8%
11,CCCCCCCCCCC(=O)CCCCCCCCCC,7.05%
12,COC(=O)Cc1cc(COC(C)=O)ccc1C,-7.8%
13,COc1ccc2c(Cl)cc(NC(=O)Nc3c(C)cccc3C)nc2c1,7.2%
14,CCOC(=O)c1ccc(Nc2sc(C(=O)c3ccc(Br)cc3)c(N)c2C#N)cc1,-2.05%
15,CCOC(=O)c1c[nH][nH]c1=O,5.8%
16,FC(F)(F)c1cc(NC2=NCCN=C(Nc3cc(C(F)(F)F)cc(C(F)(F)F)c3)SS2)cc(C(F)(F)F)c1,-15.6%
17,O=Cc1ccc(O)c(O)c1,18.9%
